Test results from PubChem BioAssay (Tox21).
Several values for one entry are separate records, joined by “and”; a condition that tells them apart may be missing. Equal entries are not always repeated. Activity calls are given as the source filed them. Unless noted, calls come from the whole dose curve; as a rule, active = well fitted curve in the direction sought with a large enough effect in the repeat runs; inconclusive = weak or mixed curves; inactive = flat fitted curve, though single readings scatter.

What was measured:
[1] = qHTS assay to test for compound auto fluorescence at 535 nm (green) in HEK293 cells (AID 720680)
[2] = qHTS assay to test for compound auto fluorescence at 460 nm (blue) in HEK293 cell free culture (AID 720681); note: potency is the fitted concentration of half-maximal effect
Procedure, shortened: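 Blue fluorescence (Ex 405/Em 460 nm, triamterene-equivalent) was read immediately after pin transfer of compound or DMSO into medium (DMEM, 10% FBS) without cells.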

[3] = qHTS assay to test for compound auto fluorescence at 535 nm (green) in HEK293 cell free culture (AID 720682)
Procedure, shortened: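 Measurement is a direct plate read of green fluorescence (485 nm in, 535 nm out) after compound addition to serum-supplemented DMEM lacking cells, with fluorescein used to express intensities.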

[4] = qHTS assay to test for compound auto fluorescence at 590 nm (red) in HEK293 cell free culture (AID 720683)
Procedure, shortened: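 Red-channel autofluorescence of compounds in culture medium (DMEM, 10% FBS), no cells, measured at 540/590 nm. Rose Bengal sodium is the reference fluorophore for equivalence.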

[5] = qHTS assay to test for compound auto fluorescence at 590 nm (red) in HepG2 cell free culture (AID 720684)
Procedure, shortened: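 Plate contents were MEM with 10% FBS plus test compound or DMSO, no cells. Fluorescence was recorded with 540 nm excitation and 590 nm emission.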

[6] = qHTS assay to test for compound auto fluorescence at 460 nm (blue) in HepG2 cell free culture (AID 720685); note: potency is the fitted concentration of half-maximal effect
Procedure, shortened: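 Compound (23 nL) or DMSO pinned into cell-free MEM with 10% FBS; blue fluorescence read at 405/460 nm excitation/emission, expressed as auto-fluorescence equivalency to triamterene.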

[7] = qHTS assay to test for compound auto fluorescence at 535 nm (green) in HepG2 cell free culture (AID 720686)
[8] = qHTS assay to test for compound auto fluorescence at 460 nm (blue) in HepG2 cells (AID 720687); note: potency is the fitted concentration of half-maximal effect
Procedure, shortened: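 Blue-channel autofluorescence (Ex/Em 405/460 nm, triamterene-equivalent) was measured after 1 hr compound exposure at 37 C, 5% CO2. Cells were HepG2, plated overnight at 37 C in MEM plus 10% FBS.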

[9] = target: Glucocorticoid receptor (Homo sapiens) (UniProt P04150); assay: qHTS assay to identify small molecule agonists of the glucocorticoid receptor (GR) signaling pathway (AID 720691; active = well fitted activation curve with a large enough effect in the signal ratio in the repeat runs, not every such curve was filed as active; inconclusive = weak or mixed curves, or effect the other way; inactive = no such curve, though single readings can be large or run the other way; the % refers to the signal ratio; note: potency is the fitted concentration of half-maximal effect)
Procedure, shortened: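 Beta-lactamase reporter activity, read as fluorescence intensity, was measured in GR-bla HeLa cells exposed to compounds for 18 h at 37 C and then loaded with LiveBLAzer B/G FRET substrate for 2 h at room temperature.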

[10] = target: Glucocorticoid receptor (Homo sapiens) (UniProt P04150); assay: qHTS assay to identify small molecule antagonists of the glucocorticoid receptor (GR) signaling pathway (AID 720692; active = well fitted inhibition curve with a large enough effect in the signal ratio in the repeat runs, not every such curve was filed as active; inconclusive = weak or mixed curves, or effect the other way; inactive = no such curve, though single readings can be large or run the other way; the % refers to the signal ratio; note: potency is the fitted concentration of half-maximal effect)
Procedure, shortened: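 Fluorescence from cleaved LiveBLAzer B/G FRET substrate reports GRE-driven beta-lactamase in HeLa cells; compounds are tested against 5 nM dexamethasone (final) over 18 h at 37 C, substrate incubation 2 h at room temperature.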

Measured: Potency
Tags give direction and shape of the fitted curve or compound fluorescence and quenching.

Sequence of Glucocorticoid receptor (Homo sapiens) (P04150 whole entry, looked up): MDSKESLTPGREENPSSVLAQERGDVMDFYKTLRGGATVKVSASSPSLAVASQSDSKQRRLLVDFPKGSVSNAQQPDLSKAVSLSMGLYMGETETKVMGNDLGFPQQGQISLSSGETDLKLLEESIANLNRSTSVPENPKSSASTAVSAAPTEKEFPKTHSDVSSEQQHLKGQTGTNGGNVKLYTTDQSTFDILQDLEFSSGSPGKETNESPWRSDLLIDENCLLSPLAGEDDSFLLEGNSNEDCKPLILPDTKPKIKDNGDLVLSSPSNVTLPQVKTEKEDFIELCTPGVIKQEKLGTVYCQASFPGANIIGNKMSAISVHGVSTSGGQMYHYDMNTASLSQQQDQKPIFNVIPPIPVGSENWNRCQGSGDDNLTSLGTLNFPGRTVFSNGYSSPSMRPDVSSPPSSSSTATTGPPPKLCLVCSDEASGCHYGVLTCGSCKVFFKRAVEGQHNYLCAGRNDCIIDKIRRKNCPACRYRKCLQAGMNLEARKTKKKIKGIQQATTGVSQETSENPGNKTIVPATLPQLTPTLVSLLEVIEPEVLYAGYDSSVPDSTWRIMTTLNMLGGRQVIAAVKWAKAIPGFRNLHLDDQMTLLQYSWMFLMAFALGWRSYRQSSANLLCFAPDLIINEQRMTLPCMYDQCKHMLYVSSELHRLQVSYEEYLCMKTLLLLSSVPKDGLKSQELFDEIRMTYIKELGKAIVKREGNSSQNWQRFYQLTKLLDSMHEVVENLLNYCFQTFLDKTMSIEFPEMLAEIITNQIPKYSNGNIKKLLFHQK

CN1CCOCC1
inactive: all assays above

CC(C)(C)c1cccc(C(C)(C)C)c1O
inactive: all assays above

c1ccc2ncccc2c1
inactive: all assays above

c1ccc2c(c1)[nH]c1ccccc12
inactive: all assays above

O=S1(=O)CCCO1
inactive: all assays above

Cc1ccc2c(c1)C(=O)OC2=O
inactive: all assays above

C=CN1CCCC1=O
not listed: [7] | [9] | [10]
inactive: all other assays above

CCCCCCCCCCC(CO)CCCCCCCC (stereo not given)
inactive: all assays above

O=C(O)c1ccc(O)cc1
inactive: all assays above

CC1(C)OC(=O)NC1=O
inactive: all assays above

CCCCCCOCCOCCO
inactive: all assays above

CC(C)(Oc1ccc(Cl)cc1)C(=O)O
inactive: all assays above

[O-]/[N+](=N\O)c1ccccc1
not listed: [7] | [9] | [10]
inactive: all other assays above

C=C[Si](OCCOC)(OCCOC)OCCOC
inactive: all assays above

FC(F)(F)C(Cl)Br (stereo not given)
inactive: all assays above

Cc1ccc(C)c(O)c1
inactive: all assays above

CCC/C=C/C=O
inactive: all assays above

CC(=O)Nc1ccc2c(c1)Cc1cc(NC(C)=O)ccc1-2
inactive: all assays above

CC(=O)OC(C)C
inactive: all assays above

[Na+]
inactive: all assays above

IC(I)I
inactive: all assays above

Cc1ccc([N+](=O)[O-])c(C)c1
inactive: all assays above

C=C1C[C@H]2[C@@H]3C=C(C)C4=CC(=O)CC[C@]4(C)[C@H]3CC[C@]2(C)[C@@]1(OC(C)=O)C(C)=O
active: [9] 120 nM [inconclusive] and 14.1 nM
inactive: all other assays above

O=C(O)CCCC(=O)O
inactive: all assays above

Nc1ccc(N)c(Cl)c1
inactive: all assays above

c1ccc2cc3ccccc3cc2c1
inactive: all assays above

Brc1nc2ccccc2s1
inactive: all assays above

Nc1ccc2c(O)cc(S(=O)(=O)O)cc2c1
not listed: [6] | [8] | [10]
inactive: all other assays above

CCC(=O)O[C@H]1[C@H](O[C@@H]2[C@@H](C)[C@H](O[C@H]3C[C@@](C)(OC)[C@@H](O)[C@H](C)O3)[C@@H](C)C(=O)O[C@H](CC)[C@@](C)(O)[C@H](O)[C@@H](C)C(=O)[C@H](C)C[C@@]2(C)O)O[C@H](C)C[C@@H]1N(C)C
not listed: [7] | [10]
inactive: all other assays above

C[C@]12CC[C@@H]3c4ccc(O)cc4CC[C@H]3[C@@H]1CC[C@@H]2O
active: [10] 4.25 µM and 2.18 µM
not listed: [7] | [9]
inactive: all other assays above

CCCN1C=CN(C)C1
not listed: [7] | [9] | [10]
inactive: all other assays above

C=C[C@H]1CN2CC[C@H]1C[C@@H]2[C@@H](O)c1ccnc2ccc(OC)cc12
not listed: [7] | [9] | [10]
inactive: all other assays above

C=C[C@H]1CN2CC[C@H]1C[C@H]2[C@H](O)c1ccnc2ccc(OC)cc12
not listed: [7] | [9] | [10]
inactive: all other assays above

O=C(CCCN1CCC(O)(c2ccc(Cl)cc2)CC1)c1ccc(F)cc1
not listed: [7] | [10]
inactive: all other assays above

Cc1ccc(/C(=C\CN2CCCC2)c2ccccn2)cc1
not listed: [7] | [9] | [10]
inactive: all other assays above

Nc1cc(Cl)c(N)c(Cl)c1
not listed: [7]
inactive: all other assays above

C=CC(C)(O)CCC=C(C)C (stereo not given)
not listed: [7]
inactive: all other assays above

O=C(O)c1cc(=O)[nH]c(=O)[nH]1
not listed: [7]
inactive: all other assays above

Nc1ccc2c(c1)C(=O)c1ccccc1C2=O
not listed: [7] | [10]
inactive: all other assays above

CC1(C)C(C=C(Cl)Cl)C1C(=O)OCc1cccc(Oc2ccccc2)c1 (stereo not given)
not listed: [7]
inactive: all other assays above

CCCCCCCC/C=C\CCCCCCCC(=O)O
not listed: [7] | [10]
inactive: all other assays above

Cc1ccc(S(=O)(=O)NCl)cc1
not listed: [7]
inactive: all other assays above

NCCOCCO
not listed: [7]
inactive: all other assays above

COc1ccc(-c2coc3cc(O)cc(O)c3c2=O)cc1
not listed: [7] | [10]
inactive: all other assays above

CC[C@]12CCCN3CCc4c(n(c5ccccc45)[C@@](O)(C(=O)OC)C1)[C@@H]32
not listed: [7]
inactive: all other assays above

O=C(O)CCCCCCCCCCCC(=O)O
not listed: [7] | [9] | [10]
inactive: all other assays above

NC[C@H](O)c1ccc(O)c(O)c1
not listed: [7]
inactive: all other assays above

Cc1ccc(N)c([N+](=O)[O-])c1
not listed: [7]
inactive: all other assays above

COCCOCCOCCO
not listed: [7]
inactive: all other assays above

CN(Cc1cnc2nc(N)nc(N)c2n1)c1ccc(C(=O)N[C@@H](CCC(=O)O)C(=O)O)cc1
inactive: [1] | [3] | [4] | [5]
active: [2] 39.8 µM | [6] 35.5 µM [fluorescent] | [8] 35.5 µM [fluorescent]

NCCS(=O)(=O)O
not listed: [7]
inactive: all other assays above
